# Measured values as given in PubChem BioAssay.
# Calls of active or inactive are those of the source. Cut-off read from the data, not from the text of the source, unless noted: active = inhibition above about 80%; inactive = the rest.
# Assays:
# [1] = sensitizers of A549 cells to miR-34 induction, primary screen, imaging, A549 dox-inducible miR-34, nuclei and caspase counts (AID 1347080;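 active = compounds whose cell count with miR-34 switched on is under 0.7 times the count with it off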); conditions: A549 miR-34 inducible, Hoechst nuclei count, 48 h
# [2] = LFS_MB_P medulloblastoma growth inhibition, cell-based, chromothripsis tumors, cisplatin or BGB combos (AID 1671449); conditions: LFS_MB_P medulloblastoma cells;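 note: cells exposed for 96 hours; 0% = vehicle DMSO and 100% = killing by high DMSO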
# [3] = HDN33 neuroblastoma growth inhibition, cell-based, chromothripsis tumors, cisplatin or BGB combos (AID 1671450); conditions: HDN33 neuroblastoma cells, stronger effect = higher value;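 note: cells exposed to compound for four days; 0% = vehicle DMSO and 100% = cell killing by high DMSO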
# [4] = ICB984 medulloblastoma cell growth inhibition, synergistic combos for chromothripsis tumors, cisplatin or BGB combos (AID 1671451; call rule not given here;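 note: cells exposed for 96 hours before readout; 0% = vehicle DMSO and 100% = killing by high DMSO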); conditions: ICB984 medulloblastoma cells, drug combinations, stronger effect = higher value
# [5] = LFS_MB_1R medulloblastoma cell growth inhibition, synergistic combos for chromothripsis tumors, cisplatin or BGB combos (AID 1671452); conditions: LFS_MB_1R medulloblastoma cells, stronger effect = higher value;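 note: cells exposed for 96 hours before readout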
# [6] = HTB85 osteosarcoma cell growth inhibition, synergistic combos for chromothripsis tumors, BGB or cisplatin IC20 combos (AID 1671453); conditions: HTB85 osteosarcoma cells, drug combinations, stronger effect = higher value;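 note: cells exposed for 96 hours before readout; 0% = vehicle DMSO and 100% = high DMSO killing control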
# [7] = CRL2098 osteosarcoma cell growth inhibition, synergistic combos for chromothripsis tumors, BGB or cisplatin IC20 combos (AID 1671454); conditions: CRL2098 osteosarcoma cells, drug combinations, stronger effect = higher value;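 note: cells exposed for 96 h before readout; 0% = vehicle DMSO and 100% = killing by high DMSO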
# [8] = HD-MB03 medulloblastoma cell growth inhibition, synergistic combos for chromothripsis tumors, BGB or cisplatin IC20 combos (AID 1671455; in the data active = inhibition above about 83%;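 note: 0% = vehicle DMSO and 100% = high DMSO as cytotoxic control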); conditions: HD-MB03 medulloblastoma cells, stronger effect = higher value
# [9] = UWB1.289 ovarian carcinoma cell growth inhibition, synergistic combos for chromothripsis tumors, BGB or cisplatin combos (AID 1671456); conditions: UWB1.289 ovarian carcinoma cells, stronger effect = higher value;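 note: cells exposed to compound for four days; 0% = vehicle DMSO and 100% = killing by high DMSO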
# [10] = LFS_MB_2R medulloblastoma cell growth inhibition, synergistic combos for chromothripsis tumors, cisplatin combos (AID 1671457); conditions: LFS_MB_2R medulloblastoma cells, stronger effect = higher value;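 note: cells exposed to compound for four days before readout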
# [11] = MDA-MB-436 breast carcinoma cell growth inhibition, synergistic combos for chromothripsis tumors, BGB or cisplatin combos (AID 1671458; call rule not given here;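 note: cells exposed for 96 hours; 0% = vehicle DMSO and 100% = killing by high DMSO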); conditions: MDA-MB-436 breast carcinoma growth inhibition, drug combinations, stronger effect = higher value
# [12] = UWB1.289_BRCA1 ovarian cancer growth, cell-based, BGB or cisplatin combinations (AID 1671459); conditions: UWB1.289 BRCA1 ovarian carcinoma, drug combinations, stronger effect = higher value
# [13] = human astrocyte viability loss, single and combined drugs, cytotoxicity control for chromothriptic childhood tumor combination screen, cell-based, BGB or cisplatin IC20 combos (AID 1671460); conditions: Human astrocytes, drug combinations, stronger effect = higher value;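 note: cells exposed to compounds for 96 hours before viability readout; 0% = vehicle and 100% = killing control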
# [14] = growth inhibition of BT084 medulloblastoma cells, cell-based, ICGC_MB145, cisplatin and BGB IC40 combos (AID 1671461); conditions: drug combinations, stronger effect = higher value;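 note: cells exposed to drugs for 96 hours; 0% = vehicle DMSO and 100% = high DMSO full killing control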
# [15] = growth inhibition of RCMB18 medulloblastoma cells, cell-based, cisplatin and BGB IC40 combos (AID 1671462); conditions: stronger effect = higher value;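 note: cells exposed to compound for four days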
# [16] = growth inhibition of CRL1545 osteosarcoma cells, cell-based, cisplatin and BGB IC20 combos (AID 1671464); conditions: stronger effect = higher value;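 note: cells exposed to compound for 96 hours before readout; 0% = vehicle DMSO and 100% = high DMSO killing control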
# [17] = circadian clock period modulators, cell-based, LOPAC library, luminescence reporter (AID 2774; call rule not given here;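 note: values are relative to mean of DMSO wells on each plate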); conditions: circadian reporter cells, at 7 µM, actives lie on both sides
# [18] = tested on: Hepatitis C virus NS3 helicase; experiment: HCV NS3 helicase inhibitors, primary screen, biochemical, fluorescence polarization, LOPAC1280 library (AID 687035; in the data active = inhibition above about 37%); conditions: Purified HCV NS3 helicase, Cy5-dT15 ssDNA binding fluorescence polarization; stronger effect = higher value; concentration not given here
# [19] = Cy5 fluorescence quenching or enhancement artefacts, artefact control for HCV NS3 helicase inhibitor project, biochemical, LOPAC1280 (AID 687037; call rule not given here); conditions: Cy5-DNA-NS3h complex fluorescence interference counterscreen
# [20] = viability rescue of complex I mutant cybrids, primary screen, cell-based, galactose medium, ATP luminescence (AID 1645843;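 active = z-score of at least 1.8 in each of two replicates, scored against plate mean and spread of sample wells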;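 note: positive z means more ATP and so rescue of galactose-driven cybrid death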); conditions: complex I mutant cybrid cells, 72 h, stronger effect = higher value
# [21] = stronger effect = lower value, cell number ratio, induced over uninduced
# [22] = measured here: relative caspase fold change +Dox/-Dox
# [23] = measured here: total cells with miR-34 induction, stronger effect = lower value
# [24] = measured here: total cells without miR-34 induction
# [25] = measured here: combination with BGB IC40, at 0.05 µM
# [26] = measured here: with BGB IC20 combination, at 0.5 µM
# [27] = measured here: with cisplatin IC20 combination, at 0.5 µM
# [28] = measured here: combination with cisplatin, at 0.5 µM
# [29] = measured here: combination with cisplatin, at 5 µM
smiles,measurement,setting,value
Cc1ccc(NC(=O)CCCCCC(=O)Nc2ccccc2N)cc1,fold change,[1]; [21],1.01 (inactive)
same,fold change,[1]; [22],1.02
same,cell count,[1]; [23],5390
same,cell count,[1]; [24],5360
same,inhibition,"[2]; at 0.5 µM, stronger effect = higher value",2.92% (inactive)
same,inhibition,"[2]; measured here: combination with BGB IC20, at 0.005 µM",-29.8%
same,inhibition,"[2]; measured here: combination with BGB IC40, at 0.005 µM",-45%
same,inhibition,[2]; [25],-45.4%
same,inhibition,"[2]; measured here: combination with cisplatin, at 0.5 µM, stronger effect = higher value",-6.67%
same,inhibition,"[2]; measured here: combination with cisplatin, at 5 µM, stronger effect = higher value",65.8%
same,inhibition,"[3]; BGB combo, at 5 µM",11%
same,inhibition,[3]; at 0.5 µM,-14.2% (inactive)
same,inhibition,"[3]; cisplatin combo, at 5 µM",32%
same,inhibition,[3]; [26],-21.3%
same,inhibition,[3]; [27],-11%
same,inhibition,"[3]; single agent, at 5 µM",25.4%
same,inhibition,"[4]; BGB IC20 combo, at 0.005 µM",-3.62%
same,inhibition,"[4]; BGB IC40 combo, at 0.005 µM",-26.5%
same,inhibition,"[4]; BGB IC40 combo, at 0.05 µM",6.33%
same,inhibition,[4]; at 0.5 µM,-27.2% (inactive)
same,inhibition,"[4]; cisplatin combo, at 0.05 µM",1.63%
same,inhibition,"[4]; cisplatin combo, at 0.5 µM",-36.9%
same,inhibition,"[4]; cisplatin combo, at 5 µM",-6.29%
same,inhibition,"[4]; measured here: 5 uM single agent, at 5 µM",-12.7%
same,inhibition,[5]; at 0.5 µM,-31.8% (inactive)
same,inhibition,[5]; [25],-38%
same,inhibition,[5]; [28],-38.7%
same,inhibition,[5]; [29],61.4%
same,inhibition,[6]; at 0.5 µM,-11.4% (inactive)
same,inhibition,"[6]; measured here: with BGB IC20, at 0.5 µM",11.7%
same,inhibition,"[6]; measured here: with BGB IC20, at 5 µM",31.2%
same,inhibition,"[6]; measured here: with cisplatin IC20, at 0.5 µM",-26.9%
same,inhibition,"[6]; measured here: with cisplatin IC20, at 5 µM",33.8%
same,inhibition,"[6]; single agent, at 5 µM",12.7%
same,inhibition,[7]; at 0.5 µM,-71% (inactive)
same,inhibition,"[7]; measured here: combination with BGB at IC20, at 0.5 µM",-75.9%
same,inhibition,"[7]; measured here: combination with cisplatin at IC20, at 0.5 µM",-67.2%
same,inhibition,[8]; at 0.5 µM,-7.72% (inactive)
same,inhibition,"[8]; measured here: combo with BGB at IC20, at 0.5 µM",0.828%
same,inhibition,"[8]; measured here: combo with cisplatin at IC20, at 0.5 µM",-9.85%
same,inhibition,[9]; at 0.5 µM,-13.2% (inactive)
same,inhibition,"[9]; measured here: inhibition with BGB combination, at 0.05 µM",-44.6%
same,inhibition,"[9]; measured here: inhibition with cisplatin combination, at 0.05 µM",-27.1%
same,inhibition,[10]; at 0.5 µM,-23.5% (inactive)
same,inhibition,[10]; [28],-17.5%
same,inhibition,[10]; [29],50.2%
same,inhibition,[11]; at 0.5 µM,-27.5% (inactive)
same,inhibition,"[11]; measured here: BGB combination, at 0.5 µM",-25.9%
same,inhibition,"[11]; measured here: BGB combination, at 5 µM",-14.6%
same,inhibition,"[11]; measured here: cisplatin combination, at 0.5 µM",-44.2%
same,inhibition,"[11]; measured here: cisplatin combination, at 5 µM",15.1%
same,inhibition,"[12]; BGB combination, concentration series, at 5 µM",23.3%
same,inhibition,[12]; at 0.5 µM,-23.2% (inactive)
same,inhibition,"[12]; cisplatin combination, concentration series, at 5 µM",51.6%
same,inhibition,[13]; at 0.5 µM,-11.1% (inactive)
same,inhibition,"[13]; measured here: combo with BGB IC20, at 0.5 µM",-7.99%
same,inhibition,"[13]; measured here: combo with cisplatin IC20, at 0.5 µM",-17.6%
same,inhibition,[14]; at 0.5 µM,-11.1% (inactive)
same,inhibition,"[14]; cisplatin combination, at 0.5 µM",8.17%
same,inhibition,"[14]; cisplatin combination, at 5 µM",68.8%
same,inhibition,"[14]; measured here: BGB IC40 combination 0.05 uM, at 0.05 µM",-52.4%
same,inhibition,"[14]; single agent, at 5 µM",25.1%
same,inhibition,[15]; at 0.5 µM,6.99% (inactive)
same,inhibition,"[15]; cisplatin combo, at 5 µM",67.3%
same,inhibition,"[15]; measured here: BGB IC40 combination, at 0.05 µM",-18.3%
same,inhibition,[15]; [28],0.344%
same,inhibition,"[15]; single agent, at 5 µM",35.9%
same,inhibition,[16]; at 0.5 µM,6.85% (inactive)
same,inhibition,[16]; [26],21.7%
same,inhibition,[16]; [27],-2.22%
same,inhibition,"[16]; single agent, at 0.05 µM",-29%
same,inhibition,"[16]; single agent, at 5 µM",60.5%
O=C(O)CCC(=O)N1CCCC1C(=O)O (stereo not drawn),period change,[17],-0.225 h (inactive)
same,inhibition,[18],-2% (inactive)
same,fluorescence ratio (interference),[19],1 (inactive)
same,fold change,[1]; [21],0.97 (inactive)
same,fold change,[1]; [22],1.16
same,cell count,[1]; [23],9450
same,cell count,[1]; [24],9740
same,z-score,[20],0.565 (inactive)
N.N.N.N.N.N.N.N.N.N.N.N.N.N.O.O.[Cl-].[Cl-].[Cl-].[Cl-].[Cl-].[Cl-].[Ru+4].[Ru+5].[Ru+5],period change,[17],0.18 h (inactive)
same,inhibition,[18],-98% (inactive)
same,fluorescence ratio (interference),[19],0 (active)
same,fold change,[1]; [21],1.03 (inactive)
same,fold change,[1]; [22],0.871
same,cell count,[1]; [23],10700
same,cell count,[1]; [24],10400
same,z-score,[20],-0.735 (inactive)
